Results published in PubChem BioAssay (NCI).
Compounds without any hit were thinned out: in the full panel of roughly 83,000, 20% have a hit.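 Results are percent growth after 48 hours of single-concentration exposure. 100 means growth as in untreated cells, lower positive values show inhibition; negative values down to -100 show cell death.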 A number with no mark means an inactive call. Active and inactive are the calls of the source. How the source made its calls: active means growth percent below 10; inactive means the rest.

These compounds were tested on HL-60(TB) leukemia (assay: NCI-60 one-dose screen, 48 h (100 = growth as untreated, 0 = no growth, -100 = all killed)). Conditions: 10 µM unless noted.

| Compound | growth |
| --- | --- |
| COc1ccc(-c2nnc(COc3ccc(C(=O)/C=C/c4ccco4)cc3)o2)cc1 | 79.7% |
| COc1cc(/C=C2\COc3ccc(O)cc3C2=O)cc(OC)c1 | 18.4% |
| NC(=O)OCCn1cc(-c2nc(-c3c[nH]c4ncccc34)cs2)c2ccccc21 | 6.14% (active) |
| COc1cc2c(=O)n(C3CCCCCC3)c3c4cc[nH]c4ncc3c2cc1OC | 74.1% |
| O=C1c2cccc3cccc(c23)C(=O)N1CCCCCCCCCCN1C(=O)c2cccc3cccc(c23)C1=O | 99.6% |
| COc1cc2c(=O)n(CCCn3ccnc3)c3c4cc5c(cc4ccc3c2cc1OC)OCO5 | -15.2% (active) |
| O=C1/C(=C/c2cccc(F)c2)CN(C(=O)C(Cl)Cl)C/C1=C\c1cccc(F)c1 | -41.6% (active) |
| O=[N+]([O-])c1ccc(Sc2nc(Cl)nc(NC3CCCC3)n2)cc1 | -26% [100 µM] (active) |
| Cc1ccc(-c2cc(C(=O)Nc3ccc(S(=O)(=O)N4CCCCC4)cc3)[nH]n2)c(O)c1 | 48.7% |
| COc1ccc(-c2nnc(SCC(=O)Nc3ccc(/C(C)=N\O)cc3)n2-c2ccccc2)cc1OC | 77.3% |
| O=C(CCl)c1ccc2c(c1)CCCC2 | 96.9% |
| Nc1ccc2c(c1)/C(=N/O)c1cc([N+](=O)[O-])ccc1-2 | 64.1% |
| CCN(CC)CCNc1ncnc2c1cnn2-c1ccc(Cl)cc1 | 39.1% |
| CCOC(=O)C(O)C(O)(c1ccccc1)c1ccccc1 (stereo not given) | 91.1% |
| CN(CCOc1ccc(C#N)cc1)CCOc1ccc(C#N)cc1 | 42.4% |
| CCOC(=O)CSc1nc2sc3c(c2c(=O)n1-c1ccccc1)CCCCC3 | 109% |
| COc1ccc(C(=O)CSc2nnc(-c3cc(-c4ccccc4)nc4ccccc34)o2)cc1 | 111% |
| CC(C)(C)n1cc(-c2ccnc(NCCNS(=O)(=O)c3ccc(O)cc3)c2)c(-c2cccc(O)c2)n1 | 101% |
| CCc1ccc2nc(NC(=O)Cc3csc(NC(=O)c4ccco4)n3)sc2c1 | 74.2% |
| Cc1ccncc1C(=O)O | 106% |

| Compound | growth |
| --- | --- |
| C#CCOc1ccc2ncnc(Nc3cccc(CNC(=O)C=C)c3)c2c1 | 97.4% [8.25 µM] |
| Cc1ccc(Nc2ncnc3c2sc2ncccc23)cc1 | 71.2% |
| COc1ccc(-n2c(C(O)c3ccccc3)n[nH]c2=S)cc1 (stereo not given) | 119% |
| CC(=O)Nc1ccc(OC(=O)c2ccccc2O)cc1 | 102% |
| COCCn1cc(-c2csc(-c3cn(C)c4ccc(Br)cc34)n2)c2cccnc21 | 51.3% |
| O=S(=O)(O)c1cccc2cccnc12 | 94% |
| O=S(Nc1ccccc1)c1ccc(Cl)cc1 (stereo not given) | 90.8% |
| Cc1cc(F)ccc1S(=O)(=O)Nc1cc(-c2c(O)ccc3ccccc23)c(O)c2ccccc12 | -10.8% (active) |
| Cc1cc(N2CCCC2)nc(N(CCCNc2ccnc3cc(Cl)ccc23)Cc2ccccn2)n1 | 23.4% |
| O=S(=O)(CCN1CCOCC1)Nc1cc(-c2ccc3ncnc(Nc4ccc(F)c(Cl)c4)c3c2)cnc1Cl | 27.3% |
| CCCCS(=O)(=O)c1cc(Nc2ccc(O)c3c2C(=O)c2ccccc2C3=O)ccc1C | 75% |
| O=c1ncc(-c2ccc(C(F)(F)F)cc2)c(NC2CCCCCC2)[nH]1 | 23.3% |
| CCCCc1ccc(NC(=O)C(F)(F)F)cc1 | 71.2% |
| CCc1ccc2c(c1)N(CCO)C1=C(C(=O)OC1)C2c1cc(OC)c(OC)c(OC)c1 (stereo not given) | -26.4% (active) |
| O=C(Nc1ccc([N+](=O)[O-])cc1)c1cc2ccccc2cc1O | -16.7% (active) |
| CCCC[n+]1c(/C=C\c2c(OC)cc(OC)cc2OC)ccc2ccccc21 | -58.8% (active) |
| Cc1cc(Nc2nc(N3CCOCC3)nc3ccccc23)n[nH]1 | 63.1% |
| Cc1ccc2oc(=O)cc(C3C(C#N)=C(N)Oc4c3ccc3ccccc43)c2c1 (stereo not given) | 53.1% |
| CCOc1ccc(-n2c(-c3cc(OC)c(OC)c(OC)c3)nnc2-c2ccc(OC)cc2N)cc1 | 28.5% |
| OCCOc1ccc(-c2cc(-c3ccccn3)nc(-c3ccccn3)c2)cc1 | -36.1% (active) |
